Hits are enriched below; roughly 2.2% of the tested compounds scored in any of these assays.
Mito fusion yeast = qHTS Assay for Small Molecule Inhibitors of Mitochondrial Division or Activators of Mitochondrial Fusion; Potency, µM (titrated, usually from 46.1 µM), without a hit: at the top dose growth rescue (activation), actives largely listed as activators; S. cerevisiae fusion-defective mutant growth rescue, CellTiterGlo 48 h; 320,000 tested, 0.23% active; further: % of control where 0% means no effect; nearly all actives have a fitted effect of over 45% in size
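Luminescent cell viability in 1536-well qHTS format served as the measure of rescued growth in ts fusion-mutant S. cerevisiae cultured on non-fermentable YPEG for 48 hours at 37C.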
ERG-DNA inh = qHTS for Small Molecule Inhibitors of the ERG Ets/DNA interaction; 370,000 tested, 0.028% active; Potency, µM (top dose mostly 76.9 µM), for the others: top-dose FP activity, negative = inhibition, hits mostly inhibitors; fluorescence polarization, His-ERG Ets domain / labelled DNA; AID 624246, 2012; Transcriptional regulator ERG (Homo sapiens), P11308; active means well fitted inhibition curve with a large enough effect in the polarisation, with a control signal flat; inconclusive means small, poorly fitted or top-dose-only effect, or effect the other way, or a change in a side signal; inactive means no such curve, though single readings can be large or run the other way; the % refers to the polarisation;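 further: polarization taken with two DNA probes labelled with fluorescein and Texas red; % of control where 0% means no effect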
Target sequence (P11308 whole entry, looked up, the tested form may be a part): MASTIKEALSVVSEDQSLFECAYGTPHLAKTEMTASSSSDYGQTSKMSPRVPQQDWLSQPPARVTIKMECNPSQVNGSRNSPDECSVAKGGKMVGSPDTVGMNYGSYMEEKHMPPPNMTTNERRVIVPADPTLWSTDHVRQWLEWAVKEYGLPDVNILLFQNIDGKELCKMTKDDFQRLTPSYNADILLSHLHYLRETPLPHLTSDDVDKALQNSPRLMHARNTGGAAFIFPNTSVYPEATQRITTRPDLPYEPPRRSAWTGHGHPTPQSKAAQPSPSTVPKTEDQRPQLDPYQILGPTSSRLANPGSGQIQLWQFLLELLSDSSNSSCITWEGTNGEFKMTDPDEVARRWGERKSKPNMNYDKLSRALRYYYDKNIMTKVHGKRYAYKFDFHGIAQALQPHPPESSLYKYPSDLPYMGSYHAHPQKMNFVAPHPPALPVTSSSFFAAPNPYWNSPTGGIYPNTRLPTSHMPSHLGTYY
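His-tagged ERG Ets domain (1 uM in the protein solution; 300mM KCl, 50mM Tris-HCl, 1mM EDTA, 1mM DTT, pH 7.5) received compound, then a probe mix of 5 nM fluorescein-DNA and 100nM Texas-615-DNA. Fluorescence polarization was read for both dyes.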
FUS yeast rescue = qHTS for Suppressors of FUS Proteinopathy: Primary screen using FUS-linked yeast assay; S. cerevisiae FUS-expressing, growth rescue, OD600, 24 h; Potency, µM (titrated, usually from 76.6 µM), hits mostly activators; 390,000 tested, 0.24% active; AID 1347120, 2019;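 further: plate controls were DMSO vehicle for no effect and reference control for full effect; nearly all actives have a fitted effect of over 55% in size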
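Yeast FUS proteinopathy model; galactose-induced FUS (2%), starting OD 0.005. Cpds in dilution series, 24hr, 30C, 99% humidity. Abs 600 nm growth. Pos ctrl CP55940 (top 92uM final); neg ctrl DMSO.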
TDP43 rescue = qHTS of TDP-43 Inhibitors; Potency, µM (top dose mostly 46.1 µM), for the others: top-dose growth rescue (activation), usual class: activators; 410,000 tested, 1.8% active; TDP-43 expressing yeast growth rescue, BacTiter-Glo, 24 h; further: % of control where 0% means no effect; nearly all actives have a fitted effect of over 50% in size
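Yeast cells expressing TDP-43 under galactose induction are exposed to compounds for 24 hr at 30 deg C. BacTiter-Glo luminescence measures growth, so protective compounds score as activators.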
Abeta rescue = qHTS for compounds that reverse cellular toxicity of Amyloid beta (A-beta) peptide in yeast: Primary Screen | Potency, µM (series often up to 46.1 µM), actives largely listed as activators | AID 1347071, 2019 | 410,000 tested, 0.063% active | yeast expressing A-beta42, growth rescue, OD600, 48 h; response scale: 0% DMSO, 100% iron-clioquinol control; further: nearly all actives have a fitted effect of over 55% in size
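Yeast growth medium received pinned compounds, then yeast cells expressing toxic A-beta were added; plates incubated at 30 C for 48 hr. Growth read as absorbance at 600 nm, normalized to DMSO and equimolar FeCl3 plus clioquinol controls.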
aSyn yeast inh = qHTS of alpha-syn Inhibitors; 370,000 tested, 0.14% active; Yeast expressing alpha-synuclein, growth rescue, BacTiter-Glo, 24 h; Potency, µM (doses to about 46.1 µM), without a hit: at the highest dose growth rescue (activation), actives largely listed as activators; further: % of control where 0% means no effect; nearly all actives have a fitted effect of over 65% in size
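Readout is rescue of growth in alpha-synuclein-expressing yeast, so inhibitors of toxicity appear as activators. Growth after 24 hr at 30 deg C in galactose medium is quantified by luminescence.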
The depositor's hits bear a star; i = inactive; ? = inconclusive; · = no result given. Unless noted, the call rests on the fitted dose curve; in most records, active means well fitted curve in the direction sought with a large enough effect; inconclusive means small, poorly fitted or top-dose-only effect, or another doubt; inactive means no such curve, though single readings can be large; an effect the other way counts as inactive or inconclusive. Potency means the concentration at half of the fitted maximal effect.

SMILES	Mito fusion yeast	ERG-DNA inh	FUS yeast rescue	TDP43 rescue	Abeta rescue	aSyn yeast inh
Cc1ccc(C(=O)O/N=C(\N)c2cccc([N+](=O)[O-])c2)cc1	-2.5%	2.1%	i	10µM*	i	-12.7%
Cc1ccc2[nH]c(C(=O)N3CCCC(Nc4ccc(F)cc4)C3)cc2c1 (configuration not stated)	9.0%	-9.1%	?	22.4µM*	i	24.5%
COc1cc(C2Oc3ccccc3C=C2[N+](=O)[O-])cc(OC)c1OC (configuration not stated)	-12.9%	3.7%	i	5.01µM*	i	?
CCOc1ccc(C(=O)O/N=C(\N)c2ccccn2)cc1OCC	-3.0%	-10.0%	i	31.6µM*	i	-0.3%
C=CCN(C)CC#Cc1ccc(F)cc1	·	·	i	·	·	·
O=C(C1COc2ccccc2O1)N1CCN(c2nc3ccc([N+](=O)[O-])cc3s2)CC1 (configuration not stated)	-2.6%	2.0%	i	?	i	-5.7%
CCCNCC(=O)Nc1sc2c(c1C(=O)Nc1c(C)n(C)n(-c3ccccc3)c1=O)CCCC2	·	·	i	0.5%	i	-10.8%
O=C(Nc1cc(Br)ccc1O)C1CC(c2c(F)cccc2Cl)=NO1 (configuration not stated)	-7.0%	-5.1%	i	5.5%	i	-1.9%
CCOC(=O)c1cc(-c2ccccc2)n(-c2cccc(C(=O)Nc3cccc(SC)c3)c2)c1C	·	3.1%	i	-10.6%	i	·
Cc1ccccc1-c1cc2nc(NCc3ccccc3)n(C)c(=O)c2s1	·	·	28.2µM*	?	i	?
CCCCC(=O)NNC(=S)NC(=O)c1cccc([N+](=O)[O-])c1	-4.0%	-0.6%	i	14.1µM*	i	?
CC(=O)N(C(C)=O)c1ncnc2c1c(-c1ccc(Cl)cc1)nn2C(C)(C)C	-9.0%	-4.6%	i	0.0%	i	-25.8%
O=C1C=C(CCc2ccccc2)CCC1	·	·	i	15.7%	i	1.2%
CCN(Cc1ccccc1)C(=O)c1ccc(C(=O)N(CC)Cc2ccccc2)cc1	-5.3%	-2.6%	i	-0.3%	i	-1.3%
COc1cc(/C=C/c2noc(-c3ccccc3O)n2)cc(OC)c1OC	0.6%	-7.5%	i	-2.8%	i	1.8%
COc1ccc(CCNC(=O)c2cc3c(=O)[nH]c4ccc(C)cc4c3s2)cc1OC	·	1.2%	i	-1.8%	i	·
Cc1nc(Nc2ccc3c(c2)OCCO3)c2c(C)c(C)sc2n1	3.2%	-1.0%	?	11.2µM*	i	13.4%
O=C(Oc1cccc(/C=N/Nc2nc(N3CCOCC3)nc(N3CCOCC3)n2)c1)c1ccco1	1.3%	-0.7%	i	1.5%	i	0.8%
CCOc1ccccc1C(=O)NCc1nc2cccnc2n1Cc1ccc(C)cc1	·	6.8%	i	15.8µM*	i	·
COc1cccc(Nc2ccccc2C(=O)O)c1	11.9%	-2.8%	i	11.1%	i	1.2%
COC(=O)[C@]12C[C@H](CC(=O)NCc3cccc(C(F)(F)F)c3)C(=O)N(Cc3ccc(Cl)cc3Cl)C1=C[C@H](C(C)(C)C)O[C@@H]2C	·	·	12.6µM*	·	·	·
CCc1ccc(S(=O)(=O)N(C(C)=O)c2ccc3oc4c(c3c2)CCCC4)cc1	·	5.3%	i	-6.1%	i	-6.0%
CC(=O)OCC(=O)Nc1ccc(N=Nc2ccccc2)cc1	7.0%	-2.6%	i	11.2µM*	i	-15.4%

Screens: PubChem, National Center for Advancing Translational Sciences (NCATS)
